In PubChem BioAssay:
Several values for one entry are separate records, joined by “and”; a condition that tells them apart may be missing. Equal entries are not always repeated. Records with an inconclusive call do not appear. Activity calls are given as the source filed them.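 Rule for the calls, unless noted: active = normalized viability below 100% at a tested concentration; inactive = the rest.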

Legend:
[1] = viability loss in pontine glioma line – cell-based, SU-DIPG-XXV, MIPE5.0, CellTiter-Glo, qHTS, dose response (AID 1347065; cut-off not given, nearly all actives have AC50 up to about 26 µM;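 note: cells exposed to compound for 48 hours before ATP readout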); details: CellTiter-Glo ATP luminescence
[2] = JHH-DIPG-1 glioma cell viability, MIPE5.0 library, CellTiter-Glo luminescence, qHTS (AID 1347067; cut-off not given, nearly all actives have AC50 up to about 26 µM;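 note: cells exposed to compound for 48 hours before readout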); details: JHH-DIPG-1 glioma viability, CellTiter-Glo ATP luminescence
[3] = SU-DIPG-XXV glioma cell viability, MIPE5.0 library, qHTS (AID 1347068; cut-off not given, nearly all actives have IC50 up to about 30 µM)
[4] = sensitizers of A549 cells to miR-34 induction, primary screen, imaging, A549 dox-inducible miR-34, nuclei and caspase counts (AID 1347080;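 active = compounds whose cell count with miR-34 switched on is under 0.7 times the count with it off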); details: A549 miR-34 inducible, Hoechst nuclei count, 48 h
[5] = survival rescue of mitochondrial mutant cells in low glucose, primary screen, MELAS cybrids, Rieske KO mouse fibroblasts, CellTiter-Glo (AID 1508586;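 active = mean z-score across replicates of 1.96 or higher in either the MELAS or the Rieske mutant cell line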;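 note: z relative to plate mean and SD of compound and empty wells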)
[6] = target: NAD(+) hydrolase SARM1 (Homo sapiens) (UniProt Q6SZW1); experiment: SARM1 TIR NADase inhibitors, cell lysate, NAD-Glo luminescence (AID 1508614;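 active = compound whose remaining NAD level is above about 45 nM, limit read from the data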;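 note: higher remaining NAD means stronger inhibition of SARM1 NADase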); details: SAM-TIR HEK293T lysate NADase, at 1 µM, stronger effect = higher value
NAD(+) hydrolase SARM1 (Homo sapiens), sequence (Q6SZW1 whole entry, looked up, the tested form may be a part): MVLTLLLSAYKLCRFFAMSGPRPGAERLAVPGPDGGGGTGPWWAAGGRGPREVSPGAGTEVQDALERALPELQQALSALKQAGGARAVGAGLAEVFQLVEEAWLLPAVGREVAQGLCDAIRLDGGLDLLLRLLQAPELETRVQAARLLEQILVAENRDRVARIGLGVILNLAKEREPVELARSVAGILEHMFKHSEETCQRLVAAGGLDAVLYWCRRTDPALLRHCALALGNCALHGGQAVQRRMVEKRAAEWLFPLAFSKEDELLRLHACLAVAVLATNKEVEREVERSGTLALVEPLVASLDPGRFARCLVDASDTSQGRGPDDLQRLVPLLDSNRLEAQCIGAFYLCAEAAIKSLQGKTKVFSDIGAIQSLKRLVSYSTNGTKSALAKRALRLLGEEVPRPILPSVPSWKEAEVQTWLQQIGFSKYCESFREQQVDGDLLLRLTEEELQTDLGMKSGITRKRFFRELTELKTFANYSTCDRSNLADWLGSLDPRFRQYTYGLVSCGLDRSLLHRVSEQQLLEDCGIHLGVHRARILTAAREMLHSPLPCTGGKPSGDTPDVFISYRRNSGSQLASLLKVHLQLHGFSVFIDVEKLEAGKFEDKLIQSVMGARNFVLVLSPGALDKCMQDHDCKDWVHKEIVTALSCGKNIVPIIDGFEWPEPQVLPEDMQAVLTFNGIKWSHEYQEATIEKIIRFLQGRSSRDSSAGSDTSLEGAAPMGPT

[7] = target: Mitogen-activated protein kinase 7 (Homo sapiens) (UniProt Q13164); experiment: ERK5 transactivation activators in reporter cells, primary screen, cell-based, HTS (AID 1508626;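 active = luciferase signal above three times the same-plate solvent-only control wells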;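 note: luciferase driven by Gal4-ERK5 fusion binding five Gal4 sites before minimal TATA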); details: HeLa Gal4-ERK5 transactivation, 18 h, at 5 µM, stronger effect = higher value
Mitogen-activated protein kinase 7 (Homo sapiens), sequence (Q13164 whole entry, looked up, the tested form may be a part): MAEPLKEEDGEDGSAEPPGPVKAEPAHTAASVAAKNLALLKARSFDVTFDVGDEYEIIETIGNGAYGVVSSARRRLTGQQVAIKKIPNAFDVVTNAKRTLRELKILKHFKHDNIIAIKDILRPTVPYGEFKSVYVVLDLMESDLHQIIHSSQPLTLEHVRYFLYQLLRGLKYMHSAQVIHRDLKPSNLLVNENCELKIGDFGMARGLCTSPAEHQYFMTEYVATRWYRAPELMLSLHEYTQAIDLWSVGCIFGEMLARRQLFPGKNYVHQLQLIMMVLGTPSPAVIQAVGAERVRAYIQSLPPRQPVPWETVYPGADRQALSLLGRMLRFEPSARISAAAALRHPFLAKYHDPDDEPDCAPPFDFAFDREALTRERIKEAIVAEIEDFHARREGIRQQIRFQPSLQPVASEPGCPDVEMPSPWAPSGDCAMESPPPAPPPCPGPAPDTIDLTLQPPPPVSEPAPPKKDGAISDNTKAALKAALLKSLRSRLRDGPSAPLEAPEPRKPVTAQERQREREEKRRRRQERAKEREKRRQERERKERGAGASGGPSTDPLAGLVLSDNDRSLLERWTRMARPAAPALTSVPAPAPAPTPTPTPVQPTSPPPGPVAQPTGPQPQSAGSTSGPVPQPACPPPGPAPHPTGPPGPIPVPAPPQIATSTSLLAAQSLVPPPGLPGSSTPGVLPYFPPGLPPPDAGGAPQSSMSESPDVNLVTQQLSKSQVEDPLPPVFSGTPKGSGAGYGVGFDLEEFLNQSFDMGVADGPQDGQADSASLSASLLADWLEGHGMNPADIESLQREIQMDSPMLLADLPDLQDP

[8] = viability rescue of complex I mutant cybrids, primary screen, cell-based, galactose medium, ATP luminescence (AID 1645843;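 active = z-score of at least 1.8 in each of two replicates, scored against plate mean and spread of sample wells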;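 note: positive z means more ATP and so rescue of galactose-driven cybrid death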); details: complex I mutant cybrid cells, 72 h, stronger effect = higher value
[9] = SU-DIPG-VI glioma cell viability, MIPE4.0 library, CellTiter-Glo luminescence, qHTS (AID 1347066; cut-off not given, nearly all actives have AC50 up to about 30 µM;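 note: cells exposed to compound for 48 hours before readout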); details: CellTiter-Glo ATP luminescence
[10] = modifiers of HSF1 nuclear foci, imaging, Selleck Cancer Library (AID 1347162; in the data active = plate-normalised HSF1 focus index below about 0.46); details: human cells, at 10 µM; SSMD: measured here: HSF1 foci SSMD mean; cell count: measured here: cell number; plate-normalised HSF1 focus index: stronger effect = lower value
[11] = ovarian cancer cell viability with rucaparib, profiling panel, oncology-focused library, rucaparib conditional (AID 1508598); details: patient-derived ovarian cancer cells, CellTiter-Glo viability, 144 h, stronger effect = lower value
[12] = LFS_MB_P medulloblastoma growth inhibition, cell-based, chromothripsis tumors, cisplatin or BGB combos (AID 1671449; in the data active = inhibition above about 80%;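 note: cells exposed for 96 hours; 0% = vehicle DMSO and 100% = killing by high DMSO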); details: LFS_MB_P medulloblastoma cells
[13] = HDN33 neuroblastoma growth inhibition, cell-based, chromothripsis tumors, cisplatin or BGB combos (AID 1671450; in the data active = inhibition above about 80%;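 note: cells exposed to compound for four days; 0% = vehicle DMSO and 100% = cell killing by high DMSO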); details: HDN33 neuroblastoma cells, stronger effect = higher value
[14] = ICB984 medulloblastoma cell growth inhibition, synergistic combos for chromothripsis tumors, cisplatin or BGB combos (AID 1671451); details: ICB984 medulloblastoma cells, drug combinations, at 0.005 µM, stronger effect = higher value;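 note: cells exposed for 96 hours before readout; 0% = vehicle DMSO and 100% = killing by high DMSO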
[15] = stronger effect = lower value, cell number ratio, induced over uninduced
[16] = measured here: relative caspase fold change +Dox/-Dox
[17] = measured here: total cells with miR-34 induction, stronger effect = lower value
[18] = measured here: total cells without miR-34 induction
[19] = MELAS cybrid survival, CellTiter-Glo 48 h, stronger effect = higher value
[20] = Rieske KO mouse fibroblast survival, CellTiter-Glo 72 h

**Q.** Which outcome [1] does the source give for `CCN1CCN(C(=O)N[C@@H](C(=O)N[C@@H]2C(=O)N3C(C(=O)O)=C(CSc4nnnn4C)CS[C@H]23)c2ccc(O)cc2)C(=O)C1=O` here?
**A.** inactive

**Q.** And the outcome [2]?
**A.** inactive

**Q.** And the outcome [3]?
**A.** inactive

**Q.** What about the fold change [4, 15] of the same compound?
**A.** 0.863 (inactive) and 0.844 (inactive)

**Q.** And the fold change [4, 16]?
**A.** 1.41 and 1.35

**Q.** What about the cell count [4, 17] of the same compound?
**A.** 7800 and 9270

**Q.** What about the cell count [4, 18] of the same compound?
**A.** 9050 and 11000

**Q.** What about the z-score [5, 19] of the same compound?
**A.** -0.583 (inactive) and -0.0634 (inactive)

**Q.** What about the z-score [5, 20] of the same compound?
**A.** -0.0146 and -0.684

**Q.** What about the remaining NAD [6] of the same compound?
**A.** 10 nM (inactive)

**Q.** And the luciferase signal [7]?
**A.** 88 AU (inactive)

**Q.** And the z-score [8]?
**A.** -0.045 (inactive)

**Q.** For `COC1=C(OC)C(=O)C(CCCCCCCCCCO)=C(C)C1=O`, which outcome [1] is on record?
**A.** inactive

**Q.** What about the AC50 [9] of the same compound?
**A.** 23.5 µM (active)

**Q.** What about the outcome [3] of the same compound?
**A.** inactive

**Q.** What about the fold change [4, 15] of the same compound?
**A.** 0.841 (inactive) and 0.881 (inactive) and 0.889 (inactive)

**Q.** What about the fold change [4, 16] of the same compound?
**A.** 1.87 and 0.941 and 1.43

**Q.** And the cell count [4, 17]?
**A.** 8540 and 8000 and 9340

**Q.** What about the cell count [4, 18] of the same compound?
**A.** 10200 and 9080 and 10500

**Q.** And the z-score [5, 19]?
**A.** -0.358 (inactive) and -0.43 (inactive) and 0.294 (inactive)

**Q.** What about the z-score [5, 20] of the same compound?
**A.** 0.303 and 0.0167 and -0.141

**Q.** What about the remaining NAD [6] of the same compound?
**A.** 10 nM (inactive)

**Q.** What about the z-score [8] of the same compound?
**A.** -1.85 (inactive) and -2.1 (inactive)

**Q.** For `O=NN(CCCl)C(=O)NC1CCCCC1`, which outcome [1] is on record?
**A.** inactive

**Q.** What about the outcome [9] of the same compound?
**A.** inactive

**Q.** What about the outcome [3] of the same compound?
**A.** inactive

**Q.** What about the fold change [4, 15] of the same compound?
**A.** 0.819 (inactive) and 0.861 (inactive)

**Q.** And the fold change [4, 16]?
**A.** 1.64 and 1.87

**Q.** What about the cell count [4, 17] of the same compound?
**A.** 7170 and 7550

**Q.** What about the cell count [4, 18] of the same compound?
**A.** 8750 and 8760

**Q.** What about the SSMD [10] of the same compound?
**A.** 0.27

**Q.** What about the cell count [10] of the same compound?
**A.** 6620

**Q.** And the plate-normalised HSF1 focus index [10]?
**A.** 1.01 (inactive)

**Q.** And the z-score [5, 19]?
**A.** -0.38 (inactive) and -0.0882 (inactive)

**Q.** And the z-score [5, 20]?
**A.** 0.628 and -0.815

**Q.** What about the viability ([11]; at 0.000305 µM, OCI-C5x cells, with rucaparib 10 µM, 100% = cells with rucaparib alone) of the same compound?
**A.** 106% (inactive)

**Q.** What about the viability ([11]; at 0.000305 µM, OCI-C5x cells, without rucaparib) of the same compound?
**A.** 116% (inactive)

**Q.** And the viability ([11]; at 0.000305 µM, OCI-P5x cells, with rucaparib 20 µM, 100% = cells with rucaparib alone)?
**A.** 87.5% (active)

**Q.** What about the viability ([11]; at 0.000305 µM, OCI-P5x cells, without rucaparib) of the same compound?
**A.** 105% (inactive)

**Q.** And the viability ([11]; at 0.00122 µM, OCI-C5x cells, with rucaparib 10 µM, 100% = cells with rucaparib alone)?
**A.** 106% (inactive)

**Q.** What about the viability ([11]; at 0.00122 µM, OCI-C5x cells, without rucaparib) of the same compound?
**A.** 123% (inactive)

**Q.** And the viability ([11]; at 0.00122 µM, OCI-P5x cells, with rucaparib 20 µM, 100% = cells with rucaparib alone)?
**A.** 100% (active)

**Q.** And the viability ([11]; at 0.00122 µM, OCI-P5x cells, without rucaparib)?
**A.** 107% (inactive)

**Q.** And the viability ([11]; at 0.00488 µM, OCI-C5x cells, with rucaparib 10 µM, 100% = cells with rucaparib alone)?
**A.** 107% (inactive)

**Q.** And the viability ([11]; at 0.00488 µM, OCI-C5x cells, without rucaparib)?
**A.** 120% (inactive)

**Q.** What about the viability ([11]; at 0.00488 µM, OCI-P5x cells, with rucaparib 20 µM, 100% = cells with rucaparib alone) of the same compound?
**A.** 94.7% (active)

**Q.** And the viability ([11]; at 0.00488 µM, OCI-P5x cells, without rucaparib)?
**A.** 109% (inactive)

**Q.** And the viability ([11]; at 0.0195 µM, OCI-C5x cells, with rucaparib 10 µM, 100% = cells with rucaparib alone)?
**A.** 121% (inactive)

**Q.** What about the viability ([11]; at 0.0195 µM, OCI-C5x cells, without rucaparib) of the same compound?
**A.** 122% (inactive)

**Q.** What about the viability ([11]; at 0.0195 µM, OCI-P5x cells, with rucaparib 20 µM, 100% = cells with rucaparib alone) of the same compound?
**A.** 97.1% (active)

**Q.** And the viability ([11]; at 0.0195 µM, OCI-P5x cells, without rucaparib)?
**A.** 116% (inactive)

**Q.** What about the viability ([11]; at 0.0781 µM, OCI-C5x cells, with rucaparib 10 µM, 100% = cells with rucaparib alone) of the same compound?
**A.** 107% (inactive)

**Q.** What about the viability ([11]; at 0.0781 µM, OCI-C5x cells, without rucaparib) of the same compound?
**A.** 121% (inactive)

**Q.** What about the viability ([11]; at 0.0781 µM, OCI-P5x cells, with rucaparib 20 µM, 100% = cells with rucaparib alone) of the same compound?
**A.** 97.7% (active)

**Q.** What about the viability ([11]; at 0.0781 µM, OCI-P5x cells, without rucaparib) of the same compound?
**A.** 112% (inactive)

**Q.** And the viability ([11]; at 0.313 µM, OCI-C5x cells, with rucaparib 10 µM, 100% = cells with rucaparib alone)?
**A.** 113% (inactive)

**Q.** And the viability ([11]; at 0.313 µM, OCI-C5x cells, without rucaparib)?
**A.** 119% (inactive)

**Q.** And the viability ([11]; at 0.313 µM, OCI-P5x cells, with rucaparib 20 µM, 100% = cells with rucaparib alone)?
**A.** 103% (inactive)

**Q.** And the viability ([11]; at 0.313 µM, OCI-P5x cells, without rucaparib)?
**A.** 119% (inactive)

**Q.** And the viability ([11]; at 1.25 µM, OCI-C5x cells, with rucaparib 10 µM, 100% = cells with rucaparib alone)?
**A.** 115% (inactive)

**Q.** And the viability ([11]; at 1.25 µM, OCI-C5x cells, without rucaparib)?
**A.** 125% (inactive)

**Q.** What about the viability ([11]; at 1.25 µM, OCI-P5x cells, with rucaparib 20 µM, 100% = cells with rucaparib alone) of the same compound?
**A.** 90.9% (active)

**Q.** What about the viability ([11]; at 1.25 µM, OCI-P5x cells, without rucaparib) of the same compound?
**A.** 108% (inactive)

**Q.** What about the viability ([11]; at 5 µM, OCI-C5x cells, with rucaparib 10 µM, 100% = cells with rucaparib alone) of the same compound?
**A.** 118% (inactive)

**Q.** And the viability ([11]; at 5 µM, OCI-C5x cells, without rucaparib)?
**A.** 124% (inactive)

**Q.** And the viability ([11]; at 5 µM, OCI-P5x cells, with rucaparib 20 µM, 100% = cells with rucaparib alone)?
**A.** 97.4% (active)

**Q.** And the viability ([11]; at 5 µM, OCI-P5x cells, without rucaparib)?
**A.** 125% (inactive)

**Q.** And the remaining NAD [6]?
**A.** 10 nM (inactive)

**Q.** And the z-score [8]?
**A.** -0.495 (inactive)

**Q.** And the inhibition ([12]; at 0.5 µM, stronger effect = higher value)?
**A.** -24.1% (inactive) and -26.9% (inactive)

**Q.** And the inhibition ([12]; measured here: combination with BGB IC20, at 0.005 µM)?
**A.** -12.9% and -1.3%

**Q.** What about the inhibition ([12]; measured here: combination with BGB IC40, at 0.005 µM) of the same compound?
**A.** -38% and -34.1%

**Q.** What about the inhibition ([12]; measured here: combination with BGB IC40, at 0.05 µM) of the same compound?
**A.** -45.8% and -16.7%

**Q.** What about the inhibition ([12]; measured here: combination with cisplatin, at 0.5 µM, stronger effect = higher value) of the same compound?
**A.** -40% and -38.1%

**Q.** And the inhibition ([12]; measured here: combination with cisplatin, at 5 µM, stronger effect = higher value)?
**A.** -6.56% and -25.7%

**Q.** What about the inhibition ([13]; BGB combo, at 5 µM) of the same compound?
**A.** -29.5% and -15.3%

**Q.** What about the inhibition ([13]; at 0.5 µM) of the same compound?
**A.** -27.8% (inactive) and -8.82% (inactive)

**Q.** What about the inhibition ([13]; cisplatin combo, at 5 µM) of the same compound?
**A.** -16% and 13.3%

**Q.** What about the inhibition ([13]; measured here: with BGB IC20 combination, at 0.5 µM) of the same compound?
**A.** -31.2% and -14.7%

**Q.** What about the inhibition ([13]; measured here: with cisplatin IC20 combination, at 0.5 µM) of the same compound?
**A.** -22.8% and -17.6%

**Q.** What about the inhibition ([13]; single agent, at 5 µM) of the same compound?
**A.** -25.6% and 2.38%

**Q.** What about the inhibition ([14]; BGB IC20 combo) of the same compound?
**A.** -12.5% and 2.61%

**Q.** And the inhibition ([14]; BGB IC40 combo)?
**A.** -25.1% and -35.2%
